The text below walks through data of PubChem BioAssay.

As usually defined, the inhibition is the drop in the measured response relative to a control, in per cent.

Unmarked numbers belong to inactive results. For some assays here: Entries with a potency or affinity are not part of this list. The source made the active and inactive calls. Unless noted, no rule for the calls is given here.

A short description of assay [1]: antimalarial activity against Dd2 strain (AID 2302;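 active = growth inhibition above 50% at the single 2 µM test dose, taken to imply half-maximal potency below 2 µM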;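 also: 0% = DMSO untreated growth and 100% = chloroquine plus artemisinin killed control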). Particulars: P. falciparum Dd2 in RBCs, LDH growth readout, 72 h; at 2 µM; active compounds read high.
Assay [2] can be described thus: HepG2 cytotoxicity, primary screen, cytotoxicity control for P. falciparum antimalarial project, cell-based, ATP luminescence (AID 2303;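 active = inhibition above 50%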;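 also: 0% = DMSO wells and 100% = digitonin-killed cells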). The following applies: HepG2 viability, 24-48 h, at 10 µM, active compounds read high.
For assay [3], the target named is L-lactate dehydrogenase (Plasmodium falciparum (isolate CDC / Honduras)) (UniProt Q27743). Nature of the assay: PfLDH activity inhibition – cell lysate, 3D7 strain, counter-screen for P. falciparum growth inhibition project (AID 2304).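 Also: 0% = vehicle and 100% = reference inhibitor.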 Particulars: P. falciparum 3D7 crude extract, LDH APAD/NBT absorbance; at 2 µM; active compounds read high. On the technique in general: The purpose of a counterscreen is to sort out artefacts and off-target activity.

Assay [4] in a line: inhibition of 3D7 malaria parasite growth – strain 3D7 (AID 2306).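 Also: 0% = DMSO wells and 100% = chloroquine plus artemisinin control wells.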 Particulars: P. falciparum 3D7 erythrocytic growth, LDH absorbance, 72 h; at 2 µM; active compounds read high.
Assay [5] addresses Calcium-dependent protein kinase 1 (Plasmodium falciparum (isolate 3D7)) (UniProt P62344). Nature of the assay: PfCDPK1 kinase inhibitors, biochemical, TCAMS library (AID 1159585; cut-off not given, nearly all actives have IC50 up to about 0.98 µM;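 also: inhibitors leave more ATP so luminescence rises with inhibition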). Particulars: recombinant PfCDPK1, Kinase-Glo ATP depletion luminescence.
The target of assay [6] is Plasmodium falciparum protein kinase 6 (PK6, PF3D7_1337100) (UniProt Q8IDW1). Nature of the assay: PfPK6 kinase inhibitors, biochemical, TCAMS library (AID 1159586). The following applies: recombinant PfPK6, Kinase-Glo ATP depletion luminescence.
Assay [7] addresses Protein kinase 7 (PK7), Plasmodium falciparum 3D7 (PF3D7_0213400) (UniProt Q7YTF7). Briefly: inhibition of Plasmodium PK7 catalytic activity – biochemical, TCAMS antimalarial set, Kinase-Glo luminescence (AID 1159587). The following applies: recombinant PfPK7, Kinase-Glo ATP depletion luminescence. On the technique in general: Kinase-Glo measures the ATP left after a reaction by luminescence.

In assay [8] the target is Calcium-dependent protein kinase 4 (Plasmodium falciparum (isolate 3D7)) (UniProt Q8IBS5). Nature of the assay: PfCDPK4 kinase inhibitors, biochemical, TCAMS library (AID 1159588; cut-off not given, nearly all actives have IC50 up to about 0.91 µM). The following applies: recombinant PfCDPK4, Kinase-Glo ATP depletion luminescence.
Calcium-dependent protein kinase 4 (Plasmodium falciparum (isolate 3D7)), sequence (Q8IBS5 whole entry, looked up): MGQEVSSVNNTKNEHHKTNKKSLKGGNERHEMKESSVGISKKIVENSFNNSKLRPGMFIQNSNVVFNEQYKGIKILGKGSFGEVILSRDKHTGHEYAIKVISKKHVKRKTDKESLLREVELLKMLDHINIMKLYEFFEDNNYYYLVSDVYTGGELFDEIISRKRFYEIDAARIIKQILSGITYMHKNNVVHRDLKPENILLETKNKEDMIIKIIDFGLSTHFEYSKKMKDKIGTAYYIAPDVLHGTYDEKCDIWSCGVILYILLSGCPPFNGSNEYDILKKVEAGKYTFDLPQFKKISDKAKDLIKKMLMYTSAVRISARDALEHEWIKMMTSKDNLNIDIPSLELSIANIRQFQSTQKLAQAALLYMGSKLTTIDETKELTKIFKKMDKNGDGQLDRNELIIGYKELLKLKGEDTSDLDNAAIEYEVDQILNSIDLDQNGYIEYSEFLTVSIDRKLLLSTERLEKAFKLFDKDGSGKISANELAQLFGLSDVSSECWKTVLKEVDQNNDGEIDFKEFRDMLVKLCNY

Calcium-dependent protein kinase 1 (Plasmodium falciparum (isolate 3D7)), sequence (P62344 whole entry, looked up): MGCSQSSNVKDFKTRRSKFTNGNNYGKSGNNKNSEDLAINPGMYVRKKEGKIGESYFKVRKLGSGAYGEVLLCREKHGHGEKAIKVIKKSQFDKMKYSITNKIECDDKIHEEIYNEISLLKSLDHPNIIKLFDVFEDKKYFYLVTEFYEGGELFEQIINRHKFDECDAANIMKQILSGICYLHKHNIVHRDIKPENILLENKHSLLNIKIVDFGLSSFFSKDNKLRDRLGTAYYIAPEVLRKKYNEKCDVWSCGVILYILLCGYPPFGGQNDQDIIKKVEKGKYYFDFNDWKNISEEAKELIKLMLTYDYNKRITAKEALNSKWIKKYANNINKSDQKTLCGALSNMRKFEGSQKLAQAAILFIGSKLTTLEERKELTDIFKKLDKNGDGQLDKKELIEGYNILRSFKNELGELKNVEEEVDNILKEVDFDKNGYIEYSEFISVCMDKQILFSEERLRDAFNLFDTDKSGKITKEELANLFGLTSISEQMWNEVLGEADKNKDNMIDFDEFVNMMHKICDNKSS
Protein kinase 7 (PK7), Plasmodium falciparum 3D7 (PF3D7_0213400), sequence (Q7YTF7 1-343): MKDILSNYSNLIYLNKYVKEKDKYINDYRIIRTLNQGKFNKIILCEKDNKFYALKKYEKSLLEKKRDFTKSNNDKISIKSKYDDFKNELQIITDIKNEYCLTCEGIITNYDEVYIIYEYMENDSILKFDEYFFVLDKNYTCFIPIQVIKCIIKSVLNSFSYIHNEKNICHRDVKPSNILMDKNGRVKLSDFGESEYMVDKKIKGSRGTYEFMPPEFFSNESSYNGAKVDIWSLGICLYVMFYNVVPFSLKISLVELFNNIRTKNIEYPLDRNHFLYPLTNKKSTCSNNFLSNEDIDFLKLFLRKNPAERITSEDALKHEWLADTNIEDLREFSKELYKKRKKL
L-lactate dehydrogenase (Plasmodium falciparum (isolate CDC / Honduras)), sequence (Q27743 whole entry, looked up): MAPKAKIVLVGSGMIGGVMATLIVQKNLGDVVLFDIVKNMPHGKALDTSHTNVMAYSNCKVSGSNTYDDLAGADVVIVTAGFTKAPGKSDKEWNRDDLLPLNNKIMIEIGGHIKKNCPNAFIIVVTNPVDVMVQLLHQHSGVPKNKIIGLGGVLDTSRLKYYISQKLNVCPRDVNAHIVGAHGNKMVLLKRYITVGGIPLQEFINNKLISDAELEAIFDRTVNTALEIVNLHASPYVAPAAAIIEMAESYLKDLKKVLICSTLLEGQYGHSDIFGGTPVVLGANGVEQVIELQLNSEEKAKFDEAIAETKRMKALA
Plasmodium falciparum protein kinase 6 (PK6, PF3D7_1337100), sequence (Q8IDW1 1-305): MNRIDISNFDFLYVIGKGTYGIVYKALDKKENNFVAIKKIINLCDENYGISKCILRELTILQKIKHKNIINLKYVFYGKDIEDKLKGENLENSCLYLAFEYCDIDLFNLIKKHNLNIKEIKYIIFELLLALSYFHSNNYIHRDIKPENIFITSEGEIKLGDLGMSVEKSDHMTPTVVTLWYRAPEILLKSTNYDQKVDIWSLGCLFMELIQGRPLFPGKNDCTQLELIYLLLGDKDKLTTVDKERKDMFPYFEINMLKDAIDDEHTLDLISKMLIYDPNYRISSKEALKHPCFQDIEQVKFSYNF

For the molecule `CCCCCCN1CCCN(Cc2ccc(C(=O)Nc3ccc(CCC)cc3)cc2)CC1`, the growth inhibition was 56% (active) in assay [1] and 92% (active) in assay [4]. Further, the inhibition in assay [2] was 45%; in assay [3], -3%. Also, the outcome in assay [5], in assay [6], in assay [7] and in assay [8] was inactive.
Turning to `OC1CCCN(Cc2ccc(-c3ccc(-c4nc5ccccc5[nH]4)cc3)cc2)C1` (configuration not stated), the results for the growth inhibition in assay [1] and in assay [4] were 77% (active) and 100% (active), respectively. Also, the inhibition in assay [2] is 46%; in assay [3] it was -4%. The outcome in assay [5], in assay [6], in assay [7] and in assay [8] was inactive.
As to `Cc1cc(N[C@@H](Cc2ccccc2)C(=O)Nc2ccccc2)nc(NCCc2ccc(F)cc2)n1`, the growth inhibition in assay [1] was 81% (active); in assay [4] it was 96% (active). In addition, the inhibition is 26% in assay [2] and 0% in assay [3]. Besides, the result in assay [5], in assay [6], in assay [7] and in assay [8] was inactive.
Turning to `COc1ccc2nc(C)cc(Nc3ccc(Cl)cc3)c2c1`, the growth inhibition in assay [1] was 3%; in assay [4], 89% (active). For the same molecule, the inhibition in assay [2] was 10%; in assay [3], -2%. Further, the outcome in assay [5], in assay [6], in assay [7] and in assay [8] was inactive.
For `Cc1noc(C)c1-c1ccc2c(Nc3cccc4c3-c3ccccc3C4=O)c(C(=O)NCc3ccccc3I)cnc2c1`, the growth inhibition in assay [1] and in assay [4] was 99% (active) each time. Moreover, the figures for the inhibition in assay [2] and in assay [3] were 27% and 2%, respectively. Moreover, the result in assay [5], in assay [6], in assay [7] and in assay [8] was inactive.
On to `CC(=NN=C(N)N)c1ccc2c(ccc3ccccc32)c1`, for which the values for the growth inhibition in assay [1] and in assay [4] were 15% and 100% (active), respectively. Further, the inhibition was 47% in assay [2] and 8% in assay [3]. The outcome in assay [5], in assay [6], in assay [7] and in assay [8] was inactive.
Consider `FC(F)(F)c1cccc(CNCC2CCN(CC3CCCCC3)CC2)c1`, for which the growth inhibition in assay [1] was 24%; in assay [4] it was 101% (active). For the same molecule, the inhibition in assay [2] is 21%; in assay [3], 3%. In addition, the outcome in assay [5], in assay [6], in assay [7] and in assay [8] was inactive.
On to `Cc1cc(C)c(NC(=O)N[C@H]2CCN(CCCCCNC(=O)/C=C/c3ccc(Cl)c(Cl)c3)C2)c(C)c1`, for which the figures for the growth inhibition in assay [1] and in assay [4] were 3% and 91% (active), respectively. For the same molecule, the inhibition in assay [2] was 12%; in assay [3] it was -4%. For the same molecule, the outcome in assay [5], in assay [6], in assay [7] and in assay [8] was inactive.
For the molecule `O=S(=O)(c1ccc(Cl)cc1Cl)N1CCCCC(c2ccc(C(F)(F)F)cc2)=N1`, the growth inhibition is 99% (active) in assay [1] and 100% (active) in assay [4]. The inhibition in assay [2] was 10%; in assay [3] it was 4%. The outcome in assay [5], in assay [6], in assay [7] and in assay [8] was inactive.
With `COc1ccc2nccc([C@@H](O)CN3CCC(NCc4ccc5c(c4)NC(=O)CS5)CC3)c2c1`, the growth inhibition is 36% in assay [1] and 102% (active) in assay [4]. Also, the values for the inhibition in assay [2] and in assay [3] were -4% and -1%, respectively. Besides, the result in assay [5], in assay [6], in assay [7] and in assay [8] was inactive.
In the case of `COc1ccc2nc3cc(Cl)ccc3c(NCCN3CCN(C)CC3)c2c1`, the growth inhibition was 99% (active) in assay [1] and 100% (active) in assay [4]. The inhibition was 29% in assay [2] and 2% in assay [3]. For the same molecule, the outcome in assay [5], in assay [6], in assay [7] and in assay [8] was inactive.
As for `CNCCNC(=O)C1Cc2c([nH]c3c(C)cccc23)C(c2ccc(Cl)c(Cl)c2)N1` (configuration not stated), the growth inhibition in assay [1] is 60% (active); in assay [4] it was 102% (active). The inhibition is 13% in assay [2] and -5% in assay [3]. Besides, the result in assay [5], in assay [6], in assay [7] and in assay [8] was inactive.
With `COc1ccc(C=NNc2nc3ccccc3[nH]2)cc1O`, the growth inhibition in assay [1] was 13%; in assay [4] it was 95% (active). Besides, the inhibition in assay [2] was 15%; in assay [3], 0%. Also, the result in assay [5], in assay [6], in assay [7] and in assay [8] was inactive.
Take `COCCNCc1cccc(-c2cccc(CNC3CCN(Cc4ccccc4)CC3)c2)c1`: the growth inhibition was 99% (active) in assay [1] and 101% (active) in assay [4]. The inhibition in assay [2] is 28%; in assay [3], -4%. Further, the result in assay [5], in assay [6], in assay [7] and in assay [8] was inactive.
As to `CCn1c(-c2cc(C)on2)nc2cnc(Oc3ccc(C(=O)N4CC(=O)N(C)C4C(C)(C)C)cc3)cc21` (configuration not stated), the growth inhibition in assay [1] was 57% (active); in assay [4], 81% (active). Further, the inhibition in assay [2] was 44%; in assay [3], 4%. In addition, the outcome in assay [5], in assay [6], in assay [7] and in assay [8] was inactive.
In the case of `Nc1ccc2[nH]cc(C3CCN(CCC4CCN(C(=O)/C=C/c5ccc(Cl)c(Cl)c5)CC4)CC3)c2n1`, the growth inhibition in assay [1] is 78% (active); in assay [4], 100% (active). Further, the inhibition in assay [2] is 27%; in assay [3] it was 0%. For the same molecule, the outcome in assay [5], in assay [6], in assay [7] and in assay [8] was inactive.
In the case of `O=C(Nc1cccc(N2CCC(NCc3cnn(-c4cccc(F)c4)c3)CC2)c1)c1ccncc1`, the growth inhibition in assay [1] is 40%; in assay [4], 84% (active). In addition, the values for the inhibition in assay [2] and in assay [3] were 50% (active) and 4%, respectively. The outcome in assay [5], in assay [6], in assay [7] and in assay [8] was inactive.
As for `CN(C)c1ccc2c(c1)Sc1cc(N(C)C)ccc1N2C(=O)CCCC(=O)O`, the growth inhibition in assay [1] is 81% (active); in assay [4], 96% (active). In addition, the inhibition in assay [2] was -4%; in assay [3], -6%. Moreover, the outcome in assay [5], in assay [6], in assay [7] and in assay [8] was inactive.
As for `CCn1cc(CN2CCCC(C(=O)Nc3ccc(-c4nc5ccccc5[nH]4)cc3)C2)c(C)n1` (configuration not stated), the growth inhibition in assay [1] is 28%; in assay [4], 100% (active). Further, the inhibition is 22% in assay [2] and 2% in assay [3]. The result in assay [5], in assay [6], in assay [7] and in assay [8] was inactive.
